# Experimental data reported in the supplement of paper PMC7380943.
# Tests used:
# [1] = tested on: CLZ3 (HCA2 human fibroblast dual HR-NHEJ reporter); assay: NHEJ repair efficiency (GFP+ cells) relative to control (log10 fold); higher = more non-homologous end joining; conditions: 5 µM; doxycycline 0.5 ug/mL
# [2] = tested on: CLZ3 (HCA2 human fibroblast dual HR-NHEJ reporter); assay: HR repair efficiency (tdTomato+ cells) relative to control (log10 fold); higher = more homologous recombination; conditions: 5 µM; doxycycline 0.5 ug/mL
# 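For HR repair efficiency (tdTomato+ cells) relative to control in this document: compound given one day before doxycycline, which switches on I-SceI endonuclease expression to create double-strand breaks within the integrated reporter.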
# 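For NHEJ repair efficiency (GFP+ cells) relative to control in this document: compound given one day ahead of doxycycline, which switches on I-SceI endonuclease to cut the chromosomally integrated reporter and create DSBs.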
structure (smiles),measurement,setting,value
Cc1c(S(=O)(=O)O)oc2c1C(=O)C(=O)c1c-2ccc2c1CCCC2(C)C [Tanshinone Iia Sodium Sulfonate],NHEJ repair efficiency (log10),[1],0.0248
same,HR repair efficiency (log10),[2],0.126
C=C(C)[C@@H]1CC[C@]2(C(=O)O)CC[C@]3(C)[C@H](CC[C@@H]4[C@@]5(C)CC[C@H](O[C@@H]6OC[C@H](O)[C@H](O)[C@H]6O[C@@H]6O[C@@H](C)[C@H](O)[C@@H](O)[C@H]6O)[C@@](C)(CO)[C@@H]5CC[C@]43C)[C@@H]12 [Anemoside A3],NHEJ repair efficiency (log10),[1],0.0688
same,HR repair efficiency (log10),[2],0.0291
CC(C)=CCC[C@](C)(O[C@@H]1O[C@H](CO)[C@@H](O)[C@H](O)[C@H]1O)[C@H]1CC[C@]2(C)[C@@H]1[C@H](O)C[C@@H]1[C@@]3(C)CC[C@H](O)C(C)(C)[C@@H]3[C@@H](O[C@@H]3O[C@H](CO)[C@@H](O)[C@H](O)[C@H]3O[C@@H]3O[C@@H](C)[C@H](O)[C@@H](O)[C@H]3O)C[C@]12C [Ginsenoside Re],NHEJ repair efficiency (log10),[1],-0.152
same,HR repair efficiency (log10),[2],-0.0179
CCCCCCCCCCCCCCCC(=O)O [Palmitic Acid],NHEJ repair efficiency (log10),[1],0.0513
same,HR repair efficiency (log10),[2],0.0657
COc1c(O)cc2occ(-c3ccc(O)cc3)c(=O)c2c1O [Tectorigenin],NHEJ repair efficiency (log10),[1],-0.0657
same,HR repair efficiency (log10),[2],-0.129
C[C@H](CC(=O)C[C@@H](C)[C@H]1C[C@H](O)[C@@]2(C)C3=C(C(=O)C[C@]12C)[C@@]1(C)CCC(=O)C(C)(C)[C@@H]1C[C@@H]3O)C(=O)O [Ganoderic Acid A],NHEJ repair efficiency (log10),[1],0.0922
same,HR repair efficiency (log10),[2],0.159
COC(=O)c1ccc(O)cc1 [Methylparaben],NHEJ repair efficiency (log10),[1],0.0529
same,HR repair efficiency (log10),[2],0.0479
C[C@@H]1O[C@@H](OC[C@H]2O[C@@H](OCCc3ccc(O)c(O)c3)[C@H](O)[C@@H](O[C@@H]3O[C@@H](C)[C@H](O)[C@@H](O)[C@H]3O)[C@@H]2OC(=O)/C=C/c2ccc(O)c(O)c2)[C@H](O)[C@H](O)[C@H]1O [Poliumoside],NHEJ repair efficiency (log10),[1],0.019
same,HR repair efficiency (log10),[2],0.0718
OC[C@H]1O[C@@H](Oc2cc3c(O)cc(O)cc3[o+]c2-c2ccc(O)c(O)c2)[C@H](O)[C@@H](O)[C@@H]1O [Cyanidin3-o-glucoside],NHEJ repair efficiency (log10),[1],-0.035
same,HR repair efficiency (log10),[2],0.142
CN1Cc2c(ccc3c2OCO3)[C@@]2(C)[C@@H](O)Cc3cc4c(cc3[C@@H]12)OCO4 [Corynoline],NHEJ repair efficiency (log10),[1],-0.128
same,HR repair efficiency (log10),[2],-0.201
